The panel holds about 83,000 compounds, 20% with a hit somewhere; the sample as a whole holds those more often.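 Cells were grown in 96-well plates and exposed to the test compound at a single concentration for 48 hours; results are reported as percent growth, with values below 10 considered active.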 Values without a mark were called inactive. Active and inactive are the calls of the source.
What follows are compounds tested on ACHN renal (assay: NCI-60 one-dose screen, 48 h (100 = growth as untreated, 0 = no growth, -100 = all killed)). Details: 10 µM unless noted.
With `CC(=O)C1C(=O)C(=O)N(c2ccc(Cl)c(Cl)c2)C1=O` (stereo unspecified) the growth was 97.8%.
For `NNc1ncnc2nc[nH]c12`, the growth was 41.1%.
`CC1(C)CC(=O)C=C(N)C1` gave a growth of 107%.
`O=C1Nc2ccccc2/C1=C\c1ccccc1O` gave a growth of 85.4%.
`C=CCc1cc(OC)c(OC)c(OC)c1` was tested, and the growth was 108%.
Compound `COCC(N)=O` has a growth of 102%.
For `C/C(O)=C(/C=N/C(=S)Nc1ccccc1)C(=O)Nc1ccccc1C`, the growth was 103%.
Work on `CSc1nsc(N)n1` yielded a growth of 107%.
`c1ccc(Oc2c3ccccc3nc3ccccc23)cc1` gave a growth of 31.9%.
`NC(CSSCC(N)C(=O)O)C(=O)O` (stereo unspecified) was tested, and the growth was -37.8% (active).
`O=C(O)c1c[nH]c2ccccc2c1=O` showed a growth of 102%.
Compound `CC(C)N1CC(=O)N2CSCC2C1=O` (stereo unspecified) has a growth of 109%.
`O=C(Oc1ccccc1Cl)c1ccc(Cl)cc1Cl` was tested, and the growth was 103%.
`CN(C)c1ncnc2c1cnn2C` showed a growth of 110%.
`CC(=O)NNC(=S)/N=C\C(C(=O)c1ccccc1)=C(/O)c1ccccc1` was tested, and the growth was 99.5%.
In the case of `C=CC(C)C(C)(C)O` (stereo unspecified), the growth is reported as 106%.
Work on `C=COC(=O)CCOCC(CC)CCCC` (stereo unspecified) yielded a growth of 106%.
Work on `CCCCCCCCCCCCSC1=C(Cl)C(=O)C(OC)=C(OC)C1=O` yielded a growth of 27.7%.
Work on `Cc1onc(-c2c(F)cccc2Cl)c1-c1ncc(-c2ccc(Br)cc2)o1` yielded a growth of 32.8%.
In the case of `CC(=O)/C(C)=N\OC(=O)Nc1ccccc1`, the growth is reported as 101%.
In the case of `Cc1ccc(S(=O)(=O)Oc2ccc3sc4c(CO)ccc(NCCN(C)C)c4c(=O)c3c2)cc1`, the growth is reported as -92.7% [100 µM] (active).
